PubChem BioAssay AID687041 (Broad Institute, 2013)
Entries with a potency or affinity are not part of this list. Active and inactive are the calls of the source.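 Rule for the calls: active = compounds lowering miR-122 whose fitted half-maximal concentration is at most twice the top tested dose; inconclusive = flat fit with moderate reduction, or poor fit quality; inactive = the rest.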

Test: miR-122 quantity in Huh7 after inhibitor exposure – cell-based, RT-qPCR, dry powder, orthogonal assay for miR-122 inhibitor project, dose response (AID 687041)
Details: Huh7 miR-122 level, 48 h; series mostly up to 35 µM

outcome, inactive:
CCOc1cc(C)c(S(=O)(=O)NC2CCCCC2)cc1C
COc1ccc(C(C)(C)C)cc1S(=O)(=O)NCC1CCCO1 (stereo not drawn)
CCOc1ccc(C)cc1S(=O)(=O)NC1CCCCC1
Cc1ccc(NS(=O)(=O)c2cc(C(=O)NCc3ccccn3)ccc2Cl)cc1C
Cc1cc(C)c(S(=O)(=O)NC(C)C)c(C)c1-n1cnnn1
O=S(=O)(c1ccc2c(c1)CCCN2)N1CCC[C@@H]2CCCC[C@H]21
Cc1ccc(C)c(S(=O)(=O)Nc2ccc(-n3cnnn3)cc2)c1
COc1cc(C)c(C(C)C)cc1S(=O)(=O)n1cnc(C)c1
Nc1c(S(=O)(=O)c2cccs2)c2nc3ccccc3nc2n1Cc1ccccc1
COC(=O)c1cc(S(=O)(=O)Nc2cc(OC)cc(OC)c2)cn1C
CCOc1ccccc1N1CCN(C(=O)c2cccc(-c3ccc(O)cc3)c2)CC1
Cc1cc(S(=O)(=O)NC2CCCCC2)c(C)s1
CN1C(=O)c2cccc3c(S(=O)(=O)NCCc4ccccc4)ccc1c23
Cc1ccc(C(=O)C2Oc3ccccc3C3CC(c4ccc(C)cc4)=NN23)cc1 (stereo not drawn)
Cc1ccc(C)c(S(=O)(=O)Nc2ccc3cn[nH]c3c2)c1
O=C(Nc1ccc2ccccc2c1)c1ccc(Cl)cc1Cl
O=C(Nc1ccc(N2CCOCC2)c(S(=O)(=O)Nc2cc(Cl)ccc2Cl)c1)c1cccnc1
COc1ccc(S(=O)(=O)NCCN2CCOCC2)c2ccccc12
